Here are results for 34 molecules from the supplement of paper PMC6853941.

Where a name gives a salt, the structure may show the parent alone. A number with no mark means an inactive call.

In the assay the test system is MCF10A. Briefly: perturbation Mahalanobis distance of morphological profile vs DMSO controls (Mahalanobis distance (SD units)); higher = stronger morphological change, active = 7 or more. To be noted: screen batch: Batch1_Mahalanobis_Distance; 72 h. As to the method: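 MCF10A cells were seeded onto drugs dispensed acoustically into 384-well plates, using one dose per drug chosen from its human peak plasma concentration, and incubated for 72 h at 37 °C. Cells were stained for DNA, tubulin and mitochondria and imaged; 78 CellProfiler features were extracted, plate-normalised and compared with DMSO wells.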
As for `C[C@H](N[C@@H](CCc1ccccc1)C(=O)O)C(=O)N1CCC[C@H]1C(=O)O` [Enalaprilat] (0.67 µM), the “perturbation Mahalanobis distance” value was 3.78.

`CCN1CC(CCN2CCOCC2)C(c2ccccc2)(c2ccccc2)C1=O` (centres undefined) [Doxapram] (66 µM): the “perturbation Mahalanobis distance” value is 2.26. Next, `NNc1nncc2ccccc12` [Hydralazine] (15.6 µM): 4.07; `Nc1nc(Cl)nc2c1ncn2[C@@H]1O[C@H](CO)[C@@H](O)[C@@H]1F` [Clofarabine] (7.5 µM): 10.2 (active); `CN(C)CCCC1(c2ccc(F)cc2)OCc2cc(C#N)ccc21` (centres undefined) [Citalopram] (3.1 µM): 2.77. On to `CC(C)C1CCC(C(=O)N[C@H](Cc2ccccc2)C(=O)O)CC1` (some centres undefined) [Nateglinide] (66.1 µM), for which the “perturbation Mahalanobis distance” value is 2.59. Turning to `CO[C@H]1O[C@@H]2O[C@@]3(C)CC[C@H]4[C@H](C)CC[C@@H]([C@H]1C)[C@@]24OO3` [Artemether] (3.9 µM), the “perturbation Mahalanobis distance” value was 1.96. Consider `CC(C)N=C(N)/N=C(\N)Nc1ccc(Cl)cc1` [Proguanil] (3 µM), for which the “perturbation Mahalanobis distance” value is 2.24.

In the case of `OC(CCN1CCCCC1)(c1ccccc1)C1CCCCC1` (centres undefined) [Trihexyphenidyl] (3.3 µM), the “perturbation Mahalanobis distance” value is 1.96.

On to `CC[N+](C)(C)Cc1ccccc1Br` [Bretylium Tosylate] (84.1 µM), for which the “perturbation Mahalanobis distance” value is 2.48.

For the molecule `C[N+](C)(C)CCOC(=O)CCC(=O)OCC[N+](C)(C)C` [Succinylcholine Chloride] (12.65 µM), the “perturbation Mahalanobis distance” value was 2.23. Turning to `CCCc1nc(C(C)(C)O)c(C(=O)OCc2oc(=O)oc2C)n1Cc1ccc(-c2ccccc2-c2nn[nH]n2)cc1` [Olmesartan Medoxomil] (8.1 µM), the “perturbation Mahalanobis distance” value was 2.22. On to `Nc1nc(NC2CC2)c2ncn(C3C=C[C@H](CO)C3)c2n1` (some centres undefined) [Abacavir] (74.4 µM), for which the “perturbation Mahalanobis distance” value was 3.81. Regarding `CCOC(=O)c1ncn2c1CN(C)C(=O)c1cc(F)ccc1-2` [Flumazenil] (1.6 µM), the “perturbation Mahalanobis distance” value is 4.28.

As to `Cc1[nH]c(=O)c(C#N)cc1-c1ccncc1` [Milrinone] (5.9 µM), the “perturbation Mahalanobis distance” value was 2.49.

In the case of `COc1cccc2c1C(=O)c1c(O)c3c(c(O)c1C2=O)C[C@@](O)(C(=O)CO)C[C@@H]3O[C@H]1C[C@H](N)[C@H](O)[C@H](C)O1` [Doxorubicin] (0.18 µM), the “perturbation Mahalanobis distance” value is 11.1 (active).

With `NC[C@@H]1O[C@H](O[C@H]2[C@@H](O)[C@H](O[C@@H]3[C@@H](O)[C@H](N)C[C@H](N)[C@H]3O[C@H]3O[C@H](CO)[C@@H](O)[C@H](O)[C@H]3N)O[C@@H]2CO)[C@H](N)[C@@H](O)[C@@H]1O` [Paromomycin] (332.3 µM), the “perturbation Mahalanobis distance” value was 4.01. Next, `Nc1ccn([C@H]2CC[C@@H](CO)O2)c(=O)n1` [Zalcitabine] (2.4 µM): 2.44. In the case of `CC1=NS(=O)(=O)c2cc(Cl)ccc2N1` [Diazoxide] (86.7 µM), the “perturbation Mahalanobis distance” value is 2.69. With `CCOC(=O)C1=C[C@@H](OC(CC)CC)[C@H](NC(C)=O)[C@@H](N)C1` [Oseltamivir] (1 µM), the “perturbation Mahalanobis distance” value was 2.31. Next, `Nc1ccn([C@@H]2O[C@H](CO)[C@@H](O)[C@@H]2O)c(=O)n1` [Cytarabine] (10.3 µM): 12.2 (active). Regarding `COCCCC/C(=N\OCCN)c1ccc(C(F)(F)F)cc1` [Fluvoxamine] (3.9 µM), the “perturbation Mahalanobis distance” value was 2.43. To `CNCCCC12CCC(c3ccccc31)c1ccccc12` [Maprotiline] (10.8 µM) belongs 3.39. For the molecule `CC[C@]1(O)C[C@H]2CN(CCc3c([nH]c4ccccc34)[C@@](C(=O)OC)(c3cc4c(cc3OC)N(C)[C@H]3[C@@](O)(C(=O)OC)[C@H](OC(C)=O)[C@]5(CC)C=CCN6CC[C@]43[C@@H]65)C2)C1` [Vinblastine] (0.12 µM), the “perturbation Mahalanobis distance” value was 11.4 (active). Next, `COc1cc(C)c(/C=C/C(C)=C/C=C/C(C)=C/C(=O)O)c(C)c1C` [Acitretin] (7.7 µM): 6.19. As for `CCC(C)n1ncn(-c2ccc(N3CCN(c4ccc(OC[C@H]5CO[C@](Cn6cncn6)(c6ccc(Cl)cc6Cl)O5)cc4)CC3)cc2)c1=O` (some centres undefined) [Itraconazole] (14.2 µM), the “perturbation Mahalanobis distance” value was 2.19. `Cc1cc2cc3c(C)cc(=O)oc3c(C)c2o1` [Trioxsalen] (0.07 µM): the “perturbation Mahalanobis distance” value is 2.32. As for `COCCCOc1cc(C[C@@H](C[C@H](N)[C@@H](O)C[C@H](C(=O)NCC(C)(C)C(N)=O)C(C)C)C(C)C)ccc1OC` [Aliskiren] (2.5 µM), the “perturbation Mahalanobis distance” value was 2.96.

Turning to `C[C@]12C=CC(=O)C=C1CC[C@@H]1[C@@H]2[C@@H](O)C[C@@]2(C)[C@H]1CC[C@]2(O)C(=O)CO` [Prednisolone] (13.9 µM), the “perturbation Mahalanobis distance” value was 4.8. `CN1C(CCl)Nc2cc(Cl)c(S(N)(=O)=O)cc2S1(=O)=O` (centres undefined) [Methyclothiazide] (0.5 µM): the “perturbation Mahalanobis distance” value is 2.69. With `CC(C)NCC(O)c1ccc(O)c(O)c1` (centres undefined) [Isoproterenol] (11.8 µM), the “perturbation Mahalanobis distance” value is 3.12. `CC(C)(C#N)c1cc(Cn2cncn2)cc(C(C)(C)C#N)c1` [Anastrozole] (0.51 µM): the “perturbation Mahalanobis distance” value was 3.5.

Turning to `CN(C)CCCN1c2ccccc2Sc2ccc(C(F)(F)F)cc21` [Triflupromazine] (1.4 µM), the “perturbation Mahalanobis distance” value is 4.75. In the case of `CCN(CC)C(=S)SSC(=S)N(CC)CC` [Disulfiram] (6.7 µM), the “perturbation Mahalanobis distance” value is 2.16.
